Screens from PubChem.
sEH activator: soluble epoxide hydrolase (human) activation; purified human sEH enzymatic activity, activator screen; activation, % at 2 µM; actives 0.04% (n = 91,000); in the data active = activation above about 37%
Target sequence (P34913 whole entry, looked up): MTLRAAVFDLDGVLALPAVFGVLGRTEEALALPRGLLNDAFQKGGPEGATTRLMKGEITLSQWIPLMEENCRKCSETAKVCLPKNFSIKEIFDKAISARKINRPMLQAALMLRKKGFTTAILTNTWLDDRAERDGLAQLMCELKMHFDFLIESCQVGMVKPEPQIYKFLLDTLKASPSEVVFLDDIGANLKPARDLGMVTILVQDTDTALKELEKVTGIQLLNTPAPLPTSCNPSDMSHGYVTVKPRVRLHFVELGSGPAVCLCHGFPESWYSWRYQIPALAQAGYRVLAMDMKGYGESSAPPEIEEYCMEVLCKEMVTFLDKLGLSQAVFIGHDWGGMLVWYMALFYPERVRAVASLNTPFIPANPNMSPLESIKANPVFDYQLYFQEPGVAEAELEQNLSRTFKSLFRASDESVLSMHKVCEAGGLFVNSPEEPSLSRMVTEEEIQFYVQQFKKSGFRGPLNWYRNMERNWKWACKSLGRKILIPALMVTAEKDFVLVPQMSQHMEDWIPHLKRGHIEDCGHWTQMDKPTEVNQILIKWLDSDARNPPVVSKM
PTPN22 act: LYP (human) phosphatase activation | recombinant LYP, DiFMUP fluorescence; 0 = plate median, 100 = signal doubled | activation, % at 2 µM | actives 0.11% (n = 96,000);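 active = activation at 2 µM above a set limit, the mean plus 5 SD, cut at about 37% in these data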
LYP inh 2: blocks human PTPN22 phosphatase activity; Q9Y2R2; recombinant LYP catalytic domain, DiFMUP fluorescence; inhibition, % at 2 µM; actives 0.21% (n = 96,000);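 active = inhibition at 2 µM at or above a set limit, the screen mean plus 3 SD, cut at about 24% in these data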;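 note: 0% = DMSO with enzyme and 100% = enzyme fully blocked by orthovanadate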
BAP1 inh: inhibitors of human BAP1 deubiquitinase | recombinant BAP1, Ub-AMC hydrolysis fluorescence kinetic; active compounds read low | calls only at 20 µM | Q92560 | actives 0.48% (n = 72,000);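 active = activity remaining at or below 50% of control, provided the compound also passes the data quality filters; inactive = the rest, including low values that fail the filters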;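 note: 100% = DMSO wells rate and 0% = substrate alone blank rate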
Calb biofilm kill: kills Candida albicans biofilms. C. albicans biofilm + clotrimazole, Alamar Blue. inhibition, % at 6 µM. actives 0.14% (n = 85,000);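 active = inhibition above 20%; inactive = inhibition below 20%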;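 note: preformed 24 hr biofilms exposed to compound for 48 hr; 0% = biofilm without compound and 100% = blank killed by clotrimazole plus chlorhexidine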
sEH inhibitor: soluble epoxide hydrolase (human) inhibition; inhibition, % at 2 µM; actives 0.34% (n = 91,000); recombinant human sEH enzymatic activity assay; in the data active = inhibition above about 80%
* hit, by the source's call; i = inactive; . = no result shown; + = active, no number. In the library only some 0.79% were active in any assay of this set; here they are far more common.

SMILES	sEH activator	PTPN22 act	LYP inh 2	BAP1 inh	Calb biofilm kill	sEH inhibitor
COc1cc(/C=N/NC(=O)CSc2cc(C)c(Br)cc2C)ccc1O	-16	6	-7	.	.	18
Cc1cccc(C(=O)NNC(=O)c2cc3cc4ccccc4nc3s2)c1	10	-1	4	.	.	-11
Cn1cc(S(=O)(=O)CC(=O)Nc2ccc3c(c2)OCCO3)c2ccccc21	-13	-3	2	.	23*	15
Cc1ccc2c(Cl)cc(Cl)c(OCC(=O)NCc3ccco3)c2n1	-4	-28	30*	.	4	4
Cc1cc2nn(-c3ccccc3)nc2cc1NC(=O)c1cccc(Cl)c1	.	.	.	i	.	.
CC(C)c1ccc(N2C(=O)CC(Sc3nc4ccccc4o3)C2=O)cc1 (stereo not drawn)	-2	-22	24*	.	.	1
COC(=O)c1c(NC(=O)c2ccc([N+](=O)[O-])cc2Cl)sc2c1CCC(C)C2 (stereo not drawn)	.	.	.	i	.	.
CCN(CC(=O)NC(=O)NC1CCCCC1)Cc1nc2ccccc2c(=O)[nH]1	-3	-24	25*	.	5	2
CCN(CC)S(=O)(=O)c1cccc(-c2nnc(SC(C)C(=O)NCCC3=CCCCC3)o2)c1 (stereo not drawn)	-84	-5	3	i	-8	85*
Cc1cccc(OCC(=O)Nc2ccc3oc(-c4cccnc4)nc3c2)c1	.	.	.	i	.	.
CC1CCCC(NC(=O)Cc2ccc(Br)cc2)C1C (stereo not drawn)	-52	-10	11	.	5	53
O=C(CSc1nnc2scc(-c3ccccc3)n12)Nc1nsc(-c2ccc(Cl)cc2)n1	-8	-24	26*	i	.	8
Cc1cc(N2CCN(c3nc(N4CCOCC4)nc4ccccc34)CC2)c2ccccc2n1	12	39*	-41	i	-3	-14
Cc1nn(-c2ccccc2)c2sc(C(=O)OCN3C(=O)c4ccccc4C3=O)cc12	.	.	.	+	3	.
CCc1nnc2n1N=C(c1ccc(-c3cc(Cl)ccc3Cl)o1)CS2	.	-3	1	.	24*	.
CCOc1ccc(NC(=O)c2ccc(F)c(S(=O)(=O)N3CCN(c4ccccn4)CC3)c2)cc1	-86	-2	0	i	10	86*
Cc1ccccc1CSCCNC(=O)CCSc1ccccc1	-81	-6	8	.	.	81*
CCc1cccc(NC(=O)NC2CCCCC2)c1	-94	-10	10	i	8	94*
CC1CCCC(NC(=O)Nc2cccs2)C1C (stereo not drawn)	-81	27	-26	.	4	80*
CC(C)(C)c1ccc(OCc2ccc(C(=O)N/N=C/c3ccc([N+](=O)[O-])cc3)o2)cc1	-33	-1	5	.	.	34
O=C(COc1ccccc1)Nc1cccc(-c2nnc(-c3ccccc3)o2)c1	.	.	.	+	2	.
CC1(C)Cc2c(c(N3CCOCC3)nc3sc4c(NCc5ccco5)nnnc4c23)CS1	-8	10	-11	.	24*	9
O=C1CCC(C(=O)OCc2c(Cl)cccc2Cl)N1 (stereo not drawn)	-2	-6	9	.	3	4
CCOC(=O)c1sc2nc(NC(=O)c3cccs3)sc2c1C	.	.	.	i	.	.
Cc1cc(C(c2ccc(C)o2)c2ccc(C)o2)c(O)c([N+](=O)[O-])c1	-1	-17	14	.	78*	-2
SMILES	sEH activator	PTPN22 act	LYP inh 2	BAP1 inh	Calb biofilm kill	sEH inhibitor
O=C(Cn1ncc2c(=O)oc3ccccc3c21)N1CCC(N2CCCCC2)CC1	.	.	.	i	5	.
O=C(CSCc1ccc(Cl)cc1)N/N=C/c1ccc(Cl)cc1Cl	-80	2	1	.	.	80*
Cc1oc(-c2ccccc2F)nc1CN1CCC(C(=O)NCCC2=CCCCC2)CC1	-89	-2	0	i	2	89*
FC(F)(F)c1cccnc1N1CCN(c2ncnc3nc[nH]c23)CC1	.	.	.	i	29*	.
Cc1c(C(=O)N2CC(C)CC(C)C2)cccc1[N+](=O)[O-] (stereo not drawn)	.	.	.	i	.	.
CCn1c(CSc2nc3ccccc3s2)nnc1SCC(=O)c1ccc(O)c(O)c1	-11	-44	46*	.	.	9
CC(C)C(CCNC(=O)CC(Cc1ccccc1)c1ccco1)c1ccco1 (stereo not drawn)	-46	-21	24*	.	-4	46
CCSc1nnc2c(n1)OC(CC)Nc1ccccc1-2 (stereo not drawn)	.	.	.	i	.	.
CC(=O)c1c(C)[nH]c(C(=O)N2CCc3ccccc3C2)c1C	3	-8	6	i	7	-3
O=C(Nc1ccc(Cl)c(C(F)(F)F)c1)C1CCCN(S(=O)(=O)c2cnc[nH]2)C1 (stereo not drawn)	-92	5	-6	i	6	92*
CCC=Nc1c(C)n(C)n(-c2ccccc2)c1=O	.	.	.	i	.	.
COCc1cc(C)nc(Nc2ccccc2C)c1C#N	-9	-26	26*	i	6	14
CCOC(=O)c1sc(NC(=O)c2ccc(C)s2)cc1C	-86	-10	12	.	1	87*
CCCOc1ccc(-c2[nH]ncc2Oc2ccccc2)c(O)c1	.	.	.	i	.	.
COc1ccc(Cl)cc1NC(=O)C(C)Sc1nncn1C (stereo not drawn)	2	8	-4	.	8	-1
O=C(Nc1cccc2ccccc12)c1ccc(OC(=S)N2CCOCC2)cc1	-88	-2	7	.	.	88*
Cc1ccc(S(=O)(=O)n2cnc3ccccc32)cc1C	.	.	.	i	.	.
CC(C)OC(=O)C(C)Nc1n[nH]c(=O)[nH]c1=O (stereo not drawn)	.	.	.	i	.	.
COCCCNC(=O)c1c(-c2ccccc2Cl)noc1C	.	.	.	i	.	.
O=C(CC(=O)c1ccccc1)Nc1ccc(C(=O)O)cc1	.	.	.	i	.	.
N=c1c2c(-c3ccccc3)c(-c3ccccc3)n(Cc3ccco3)c2ncn1Cc1ccccc1	-9	-15	17	.	43*	11
O=C(CSc1nnc(-c2cccs2)n1-c1cccc(Cl)c1)c1cccc2c1OCCO2	2	-24	25*	.	3	-4
Cc1ccc(C(=O)n2nc(-c3ccco3)nc2N)cc1	-5	-28	29*	.	7	3
Cc1ccc(CSCCNC(=O)CCSc2ccccc2)cc1	-65	-4	6	.	.	66
O=C(NCCc1c[nH]c2ccccc12)C1CCC(Cn2c(=S)[nH]c3ccccc3c2=O)CC1 (stereo not drawn)	-95	-9	8	.	3	95*
SMILES	sEH activator	PTPN22 act	LYP inh 2	BAP1 inh	Calb biofilm kill	sEH inhibitor
Cc1nn(Cc2ccccc2Cl)c(C)c1NC(=O)NC12CC3CC(CC(C3)C1)C2	-91	7	-4	.	.	91*
OC(COCC1COc2ccccc2O1)CN1CCN(c2ccccc2F)CC1 (stereo not drawn)	47*	6	-3	.	.	-48
COc1cc(NC(=O)C2CCCO2)c(OC)cc1Cl (stereo not drawn)	4	4	-6	.	-3	1
CSc1ccccc1NC(=O)Nc1ccc(Cl)cc1	-20	5	-2	.	4	20
COc1ccccc1C(=O)Nc1ccccc1C(=O)N1CCCC1	2	0	2	i	5	-3
CCC(=O)c1ccc(N2CCCC2)c(F)c1	39*	-6	6	.	9	-39
CC(=O)OCCN1C(=O)c2ccc([N+](=O)[O-])cc2C1=O	.	.	.	i	.	.
